Measurements: the supplement of paper PMC6555819

Columns and labels:
Test in all cases: PBM binding z-score (relative to random genomic background probes); higher = stronger binding; sequences stand for … in GC…GCGATTGACAGCGTAGAATGAAGG
[1] = system: RARb homodimer (NR concentration 270 nM)
In short: (§1)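 Regression normalization was applied to scanned fluorescence from custom Agilent 4×180K protein-binding microarrays. Before scanning, arrays were incubated 1 h with ligand-free nuclear receptor dimers, and binding was detected with antibodies against each partner (one per run). Binding z-scores use the random background probes as reference.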

[2] = system: RARg:RXRa (NR concentration 270 nM, RXRa partner concentration 90 nM)
In short: as §1

[3] = system: RARg homodimer (NR concentration 270 nM)
In short: as §1

[4] = system: RXRa DBDmut IVT, anti-RXR (DBD mutation: RXRa K156A/R161A, NR concentration 90 nM)
In short: as §1

[5] = system: RXRa homodimer (NR concentration 180 nM)
In short: as §1

[6] = system: THRa:RXRa (NR concentration 90 nM, RXRa partner concentration 90 nM)
In short: as §1

[7] = system: THRa homodimer (NR concentration 90 nM)
In short: as §1

[8] = system: VDR homodimer (NR concentration 270 nM)
In short: as §1

Sequence | PBM binding z-score [1] | PBM binding z-score [2] | PBM binding z-score [3] | PBM binding z-score [4] | PBM binding z-score [5] | PBM binding z-score [6] | PBM binding z-score [7] | PBM binding z-score [8]
ATACCAAGGTGATCGTGAGCTCGTTGATACTAAC | 0.153 | -0.0277 | 0.19 | -0.225 | 0.139 | 0.678 | 0.422 | -0.219
CGAACCAGGGCATGAGTTGATAGCAAATGCCGAT | 0.207 | 0.644 | 0.753 | 0.293 | 0.492 | 0.518 | -0.382 | 0.429
CATACAGGGTTAGCTAGGCCAGAGTAGGGACGGC | 0.276 | 0.782 | 0.633 | -0.487 | 0.914 | 0.66 | -0.483 | -0.636
CCTGCTGGGTCAATGGTCAGCTAAAGCAGCTCGC | 2.5 | 3.24 | 3.33 | 0.787 | 2.48 | 1.26 | -0.14 | -0.211
TTACCAAGGTGAAAGGCCGTTGATGCACGCCTTG | 1.1 | 0.963 | 0.384 | -0.3 | 1.3 | 1.45 | 0.31 | -0.0991
AGAATGAGGTTACCAAAGATCAGGGATACGCTTG | 1.07 | 2.08 | 1.72 | 1.22 | 2.54 | 2.8 | 1.06 | 0.23
ATATGTAGGTTAGCTGGGGTCATCCAGACTAGGC | 4.24 | 4.41 | 3.52 | 1.31 | 5.97 | 5.2 | 3.24 | 4.34
GATACACGGTCAGCTAGAGGCCAGAGTATGGAAA | 1.9 | 2.39 | 2.33 | -0.51 | 0.403 | 0.349 | -0.599 | -0.244
CCTACTGGGCCAGGGTCATTGATCAGTCAAAGCA | 2.52 | 3.5 | 2.02 | 0.154 | 3.7 | 2.7 | 0.841 | 2.48
ATCGAAAGGTCGAAGGTGAATATACCCACCCGAA | 2.61 | 4.63 | 3.68 | 1.35 | 5.69 | 2.52 | 0.227 | 0.834
TGAATGAGGTTAAAGATCAAGGAACGTGGCGTCG | 0.599 | 2.57 | 1.35 | 1.24 | 4.06 | 2.41 | 0.289 | 0.251
TCTTGTAGATCAAGCAGGTTAACAAAGCCTGAGT | 0.14 | 0.253 | 0.0907 | 0.714 | 0.594 | 0.705 | -0.265 | 0.178
AGAATGAGGTTAAGATCAGGGTAACAGAATACAT | 1.41 | 2.69 | 1.65 | 1.08 | 2.85 | 3.16 | 1.45 | 0.804
CCCTACGGGTCACTCCAGGTTATAGCATCGGAGT | 3.22 | 4.52 | 4.67 | 0.434 | 4.72 | 4.94 | 0.457 | 1.79
TAGCCTAGGTCATTCACGGGCCAGTATAGAAAGC | 2.73 | 4.9 | 4.23 | 1.96 | 2.7 | 2.91 | 0.437 | 1.43
ACTAGTAGGCCAAGTTTGGGTCACTCAAACAAAG | 2.48 | 2.53 | 2.16 | 0.0627 | 1.15 | 2.6 | 1.31 | 0.613
AGTCAAAGTTCACTAGGTAACGTATGATTCAGCT | 3.72 | 4.86 | 5.88 | 4.22 | 3.76 | 2 | 0.141 | 3.34
